Compound activity deposited in PubChem by National Center for Advancing Translational Sciences (NCATS).
Compounds with a hit are over-represented: about 10% of the library has one in this group of screens.
NIH3T3 tox: kills NIH 3T3 cells | NIH 3T3 viability, CellTiter-Glo ATP luminescence, 48-72 h | Potency, µM (highest dose often 96.7 µM), inactives show at the top dose activity change, negative = cytotoxicity, most hits filed as inhibitors | 94,000 tested, 4.3% active | AID 1345082; also: % is scaled to controls: 0 for no effect and ±100 for the full control effect; nearly all actives have a fitted effect of over 55% in size
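Cytotoxicity was measured by CellTiter-Glo ATP luminescence after 48 or 72 h compound exposure at 37 °C. Mouse NIH 3T3 fibroblasts were seeded at 400 cells/well and dosed by 23 nL pin transfer.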
FLuc inh: Photinus pyralis luciferase inhibition | P08659 | AID 1347043 | purified P. pyralis luciferase, luminescence, biochemical | 76,000 tested, 2.5% active | Potency, µM (top dose mostly 115 µM), usual class: inhibitors; also: % is scaled to controls: 0 for no effect and ±100 for the full control effect; nearly all actives have a fitted effect of over 65% in size
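Purified P. pyralis luciferase (10nM final) in 50mM Tris acetate pH 7.5, 10mM Mg acetate, 0.01% Tween-20, 0.05% BSA with 10uM D-luciferin and 10uM ATP. Compounds titrated qHTS. Luminescence imaged on CCD.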
hNpr1 antagonist: antagonists of human natriuretic peptide receptor Npr1. P16066. HEK293 hNpr1 GloSensor cGMP, ANP-stimulated luminescence. Potency, µM (titrated, usually from 46.3 µM), inactives show at the highest dose activity change, negative = inhibition, actives largely listed as inhibitors. 76,000 tested, 1.6% active; calls by dose curve; also: % is scaled to controls: 0 for no effect and ±100 for the full control effect; nearly all actives have a fitted effect of over 60% in size
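Compound pre-incubated 30 min at room temperature on GloSensor-loaded HEK293 cells stably carrying hNpr1 and the pGS-40F cGMP biosensor. Stimulation uses hNppA at 0.1 nM final; luminescence is taken at baseline and 20 min post-agonist.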
GPT2 inhibitor: inhibitors of human GPT2 alanine aminotransferase. 100,000 tested, 0.25% active. Recombinant GPT2, coupled pyruvate oxidase/HRP Amplex Red fluorescence. Q8TD30. Potency, µM (series often up to 57.7 µM), without a hit: at the top dose activity change, negative = inhibition, most hits filed as inhibitors. AID 1671188; also: % is scaled to controls: 0 for no effect and ±100 for the full control effect; nearly all actives have a fitted effect of over 60% in size
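Recombinant GPT2 (10ng/uL) with 250uM a-KG and 2mM L-alanine, 30 min at room temperature, in HEPES pH 7.5 buffer. Pyruvate detected by pyruvate oxidase/HRP/Amplex Red fluorescence after 30 min in the dark; AOA (50uM) as positive control.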
HEK cytotox: HEK 293 cell cytotoxicity; HEK 293 viability, ATP luminescence (CellTiter-Glo), 48-72 h; Potency, µM (top dose mostly 115 µM), inactives show at the top dose activity change, negative = cytotoxicity, actives largely listed as inhibitors; 94,000 tested, 6.6% active; also: % is scaled to controls: 0 for no effect and ±100 for the full control effect; nearly all actives have a fitted effect of over 60% in size
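Luminescence from cellular ATP, measured with CellTiter-Glo, indicates HEK 293 viability. Cells plated at 250 cells/well are treated with compound for 48 or 72 hr at 37 degree Celsius before reagent addition.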
NPR1 antag cnf: hNpr1 antagonism, confirmation assay. AID 1347044. HEK293 hNpr1 cGMP GloSensor luminescence, ANP-stimulated. Potency, µM (series often up to 57.6 µM), without a hit: at the top dose activity change, negative = inhibition, usual class: inhibitors. 1,400 tested, 76% active. shares compounds with hNpr1 antagonist; calls by dose curve; also: nearly all actives have a fitted effect of over 70% in size
NPR2 antag: selectivity test of Npr1 antagonists against human Npr2; HEK293 hNpr2 GloSensor cGMP luminescence, CNP-stimulated; 1,400 tested, 67% active; AID 1347046; shares compounds with hNpr1 antagonist; Potency, µM (doses to about 57.6 µM), inactives show at the highest dose activity change, negative = inhibition, actives largely listed as inhibitors; calls by dose curve; also: nearly all actives have a fitted effect of over 70% in size
Target sequence (P20594 whole entry, looked up): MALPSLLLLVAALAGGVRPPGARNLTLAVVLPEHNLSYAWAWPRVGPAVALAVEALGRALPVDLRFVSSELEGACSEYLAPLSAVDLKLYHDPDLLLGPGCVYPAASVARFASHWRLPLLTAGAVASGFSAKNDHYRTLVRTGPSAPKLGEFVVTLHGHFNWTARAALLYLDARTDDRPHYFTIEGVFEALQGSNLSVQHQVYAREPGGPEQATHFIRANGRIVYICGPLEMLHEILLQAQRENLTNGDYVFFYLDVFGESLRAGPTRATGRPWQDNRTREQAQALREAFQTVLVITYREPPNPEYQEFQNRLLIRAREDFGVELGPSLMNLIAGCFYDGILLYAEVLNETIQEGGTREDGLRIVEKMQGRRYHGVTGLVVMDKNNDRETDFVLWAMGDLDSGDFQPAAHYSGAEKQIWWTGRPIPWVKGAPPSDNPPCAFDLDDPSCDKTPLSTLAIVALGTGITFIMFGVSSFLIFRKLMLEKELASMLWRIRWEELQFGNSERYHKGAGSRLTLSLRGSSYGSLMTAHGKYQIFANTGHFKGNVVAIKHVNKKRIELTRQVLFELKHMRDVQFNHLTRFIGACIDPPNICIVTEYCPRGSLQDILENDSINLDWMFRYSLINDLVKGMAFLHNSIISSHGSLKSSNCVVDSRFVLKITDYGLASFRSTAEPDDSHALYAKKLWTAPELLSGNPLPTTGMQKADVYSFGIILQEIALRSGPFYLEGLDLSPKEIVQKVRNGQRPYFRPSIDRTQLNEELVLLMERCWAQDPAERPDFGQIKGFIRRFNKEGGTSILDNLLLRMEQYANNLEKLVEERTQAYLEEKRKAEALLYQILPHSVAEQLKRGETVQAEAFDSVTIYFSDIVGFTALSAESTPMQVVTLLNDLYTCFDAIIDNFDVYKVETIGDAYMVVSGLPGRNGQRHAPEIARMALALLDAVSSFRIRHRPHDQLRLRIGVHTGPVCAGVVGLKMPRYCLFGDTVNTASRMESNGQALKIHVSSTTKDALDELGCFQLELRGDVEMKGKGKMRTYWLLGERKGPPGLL
FLuc counter: FLuc enzyme inhibition, Npr1 counter-screen. shares compounds with hNpr1 antagonist. purified FLuc enzyme, luminescence, Km substrate. Potency, µM (series often up to 57.6 µM), without a hit: at the highest dose activity change, negative = inhibition, most hits filed as inhibitors. 1,400 tested, 0.7% active. AID 1347047; also: 0% is about no effect
GloSensor cGMP: control cell line activity, Npr1 antagonist counter-screen; shares compounds with hNpr1 antagonist; HEK293 GloSensor cGMP, SNP-stimulated, luminescence; Potency, µM (series often up to 57.6 µM), inactives show at the highest dose activity change, negative = inhibition, hits mostly inhibitors; 1,400 tested, 69% active; AID 1347051; calls by dose curve; also: % is scaled to controls: 0 for no effect and ±100 for the full control effect; nearly all actives have a fitted effect of over 70% in size
Active calls of the source: *; i = inactive; ? = inconclusive; · = no result given; [ ] = another dose, or the depositor's remark. Unless noted, calls follow the shape of the dose curve; as a rule, active = well fitted curve in the direction sought with a large enough effect; inconclusive = small, poorly fitted or top-dose-only effect, or another doubt; inactive = no such curve, though single readings can be large; an effect the other way counts as inactive or inconclusive. Potency is read from the fitted curve at half-maximal effect.

SMILES	NIH3T3 tox	FLuc inh	hNpr1 antagonist	GPT2 inhibitor	HEK cytotox	NPR1 antag cnf	NPR2 antag	FLuc counter	GloSensor cGMP
COc1ccc(C(=O)N2CCC3(CC2)N=C(c2ccc(Cl)cc2)NO3)cc1OC	-29%	i	11µM*	i	?	11µM*	12µM*	0%	9.7µM*
CN(C)c1cccc(C(=O)N2CCC(OCCOc3ccc(F)cc3)CC2)c1	?	i	13µM*	i	?	24µM*	24µM*	-16%	22µM*
COc1ccc(C(=O)N2CCN(c3cc(-c4cccs4)[nH]n3)CC2)c(C)c1	?	i	11µM*	i	50µM*	19µM*	19µM*	0%	15µM*
COCCCn1c(=O)c(C(=O)N2CCN([S+](=O)([O-])c3cccc(C(F)(F)F)c3)CC2)nc2cccnc21	-26%	·	·	-27%	2%	·	·	·	·
Cc1cc(F)ccc1NC(=O)c1cc2n(n1)CC(c1ccc(Br)cc1)OC2 (centres undefined)	-29%	i	?	i	79µM*	?	?	1%	?
O=C(Nc1cc(F)cc(C(F)(F)F)c1)N1CCCOC(Cn2cccn2)C1 (centres undefined)	?	i	13µM*	2%	?	22µM*	22µM*	3%	19µM*
CSc1cccc(NC(=O)Cn2c(N3CCC(C)CC3)nc(C)cc2=O)c1	11µM*	i	11µM*	-12%	11µM*	12µM*	14µM*	0%	9.7µM*
CC1(C)[C@H](Cc2cc(COc3ccccc3)on2)C[C@@H]1NC(=O)c1cccs1	40µM*	i	40µM*	-4%[88.5 µM]	?	35µM*	40µM*	-2%[86.2 µM]	31µM*
CC(C)C[C@@H]1N[C@H](C(=O)O)Cc2cn(Cc3ccncc3)c3cccc1c23	-17%	i	5%	-30%	-28%	·	·	·	·
O=C(C1CC1)N1CCc2nc(-c3ccccc3)nc(-c3ccc(Cl)cc3)c2C1	-23%	i	-30%	i	-17%	·	·	·	·
Cc1ccc(C(=O)N2CCC3(CC2)NC(=O)N(c2ccc(F)cc2)N3)c(C)c1	?	i	1%	?	?	·	·	·	·
O=C(NCc1nnc2cc(-c3nc(C4CC4)no3)ccn12)c1ccccc1	-1%	i	4%	i	?	·	·	·	·
Cc1ccc(NC(=O)C2CCN(c3cc(C(F)(F)F)ncn3)CC2)cc1	?	i	8.9µM*	i	?	14µM*	15µM*	0%	12µM*
O=C(Cc1ccccc1)NC1CCN(c2ccnc3ccnn23)C1 (centres undefined)	?	·	·	-7%[88.5 µM]	?	·	·	·	·
Cn1cc(CN2CCNc3cc(Nc4cccnc4)ncc3C2)cn1	?	i	1%[70.6 µM]	2%[88.5 µM]	?	·	·	·	·
COc1ccc(S(=O)(=O)N2CCC3(CC2)CC(N(C)Cc2ccccc2)CCO3)cc1 (centres undefined)	?	i	11µM*	i	?	27µM*	?	1%	?
